Usually inhibition stands for the change of the read-out against control, counted positive when it falls.

The structures appear in SMILES notation. The whole screen tested about 37,000 compounds, of which about 100 (0.27%) were called active. The sample as a whole holds a higher share of actives than the screen did. Unmarked numbers belong to inactive results. Rule as the data show it: active = inhibition above about 85%; inconclusive = no clear call, values can overlap the other calls; inactive = below about 68%.

These results are taken from PubChem BioAssay AID2240 (Broad Institute, 2010).

The nature of this test: blocks MITF activity, primary screen, MITF inhibitor project, cell-based, luminescence (AID 2240).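 Also: human melanocyte line stably carrying TRPM1 promoter luciferase reporter.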 The note with it: TRPM1 promoter luciferase, 24 h, stronger effect = higher value, concentration not given here.
On to `Cc1ccc(S(=O)(=O)Nc2ccc3c(c2)C(=O)N([C@H](C)CO)C[C@@H](C)[C@H](CN(C)Cc2ccccc2)O3)cc1`, for which the inhibition is -3.79%. The figure for `Cc1ccc(S(=O)(=O)N(C)C[C@H]2Oc3c(NS(=O)(=O)c4ccc(Cl)cc4)cccc3C(=O)N([C@H](C)CO)C[C@@H]2C)cc1` is 0.159%; for `O=C(CSc1nc2ccccc2s1)c1cc2ccccc2oc1=O` it is -18%. The figure for `CN(c1ccc(C(=O)NCc2ccccn2)cc1)S(C)(=O)=O` is -16%; for `CCCC1CCC(c2ccc(OC(=O)c3ccco3)cc2)CC1` (stereo unspecified) it is -3.57%; for `O=C1Cc2ccc(F)cc2CC1C1=Cc2ccc(F)cc2CC1` (stereo unspecified) it is 5.98%. The figure for `NC(=S)c1cnn2c(C(F)(F)F)cc(C(F)(F)F)nc12` is 6.61%; for `CC(=O)Nc1nc2ccccc2s1` it is -10.3%; for `Oc1ccc(CN2CCCC2)c2cccnc12` it is 40.6%. For `CCc1ccc2c(c1)c1nc3ccccc3nc1n2CC(=O)OC`, the inhibition is -10.5%. The figure for `CNC[C@H]1Oc2ccc(NC(=O)CCC(F)(F)F)cc2C(=O)N([C@@H](C)CO)C[C@H]1C` is -6.95%; for `Cc1noc(C)c1S(=O)(=O)N(C)C[C@H]1Oc2ccc(NC(=O)CCN3CCOCC3)cc2CC(=O)N([C@H](C)CO)C[C@H]1C` it is 10.6%; for `COC(=O)c1scc(S(=O)(=O)C(C)(C)C)c1-n1cccc1` it is 3.33%. The result for `C[C@@H]1CN([C@@H](C)CO)C(=O)c2cc(NC(=O)Nc3ccc(C(F)(F)F)cc3)ccc2O[C@@H]1CN(C)Cc1ccncc1` reads 0.516%.

For `C[C@H]1CN([C@@H](C)CO)C(=O)Cc2cc(NC(=O)NC3CCCCC3)ccc2O[C@H]1CN(C)S(=O)(=O)c1cccs1`, the inhibition was 6.16%. The figure for `C[C@H](CO)N1C[C@H](C)[C@@H](CN(C)Cc2ccc(C(F)(F)F)cc2)Oc2ccc(NC(=O)CCN3CCOCC3)cc2C1=O` is -9.07%.

In the case of `COc1ccc(NC(=O)Nc2ccc3c(c2)CC(=O)N([C@@H](C)CO)C[C@@H](C)[C@@H](CN(C)Cc2ccc(C(F)(F)F)cc2)O3)cc1`, the inhibition is 40.7%. The result for `COc1ccc(C)cc1S(=O)(=O)N1CCCC(C(=O)Nc2ccccc2C(F)(F)F)C1` (stereo unspecified) reads 4.41%. The result for `COc1ccc(S(=O)(=O)N(C)C[C@@H]2Oc3ccc(NS(=O)(=O)c4cn(C)cn4)cc3C(=O)N([C@@H](C)CO)C[C@@H]2C)cc1` reads -3.33%. The result for `COc1ccc(NC(=O)CN(C)S(=O)(=O)c2ccccc2)cc1OC` reads -9.83%; that for `C[C@H]1CN([C@@H](C)CO)C(=O)c2cc(NC(=O)Cn3cnnn3)ccc2O[C@@H]1CN(C)C(=O)Nc1ccccc1`, 5.69%. On to `Cc1nn(CC(=O)NCc2ccccn2)c(C)c1[N+](=O)[O-]`, for which the inhibition was -12.3%. Regarding `C[C@@H]1CN([C@H](C)CO)C(=O)Cc2cc(NC(=O)CCCN(C)C)ccc2O[C@H]1CN(C)S(=O)(=O)c1cccs1`, the inhibition is -32%. In the case of `COC(=O)c1c(-c2cccnc2)csc1NC(=O)c1cc(-c2ccc(C)o2)nc2ccccc12`, the inhibition is -34.4%. The figure for `C[C@@H]1CCCCO[C@@H](CN(C)C(=O)CCC(F)(F)F)[C@@H](C)CN([C@H](C)CO)C(=O)c2cc(NC(=O)Nc3ccccc3)ccc2O1` is -11.3%; for `O=C(Oc1ccc(Br)cc1)c1ccco1` it is 16.8%; for `COc1ccc(NC(=O)N(C)C[C@H]2Oc3ccc(NS(=O)(=O)c4cccs4)cc3C(=O)N([C@@H](C)CO)C[C@H]2C)cc1` it is -5.79%. `C[C@H]1CN([C@@H](C)CO)C(=O)Cc2cc(NS(=O)(=O)c3ccc(Cl)cc3)ccc2O[C@H]1CN(C)S(C)(=O)=O`: the inhibition was 0.52%. The figure for `Cc1ccc(S(=O)(=O)Nc2cccc3c2O[C@H](CN(C)S(=O)(=O)c2cn(C)cn2)[C@H](C)CN([C@H](C)CO)C3=O)cc1` is 0.736%.

`CC(C)NC(=O)Nc1ccc2c(c1)C(=O)N([C@@H](C)CO)C[C@H](C)[C@H](CN(C)S(=O)(=O)c1cccs1)O2`: the inhibition is -11.3%.

As to `Cc1ccc(C23CC4CC(CC(CN)(C4)C2)C3)cc1C`, the inhibition is 94.1% (active). The result for `CCCN(C)C[C@H]1OCCCC[C@@H](C)Oc2ccc(N(C)C)cc2C(=O)N([C@H](C)CO)C[C@@H]1C` reads 43.3%; that for `O=C(CSc1nnc2n1CCCN2)c1ccccc1`, -27.2%. Take `Cc1ccc(-n2c(SCC(=O)Nc3ccc(F)c(F)c3)nnc2-c2cnccn2)cc1`: the inhibition is -1.94%. The figure for `CN(CC(=O)Nc1ccc(F)cc1)S(=O)(=O)c1ccccc1` is -37.2%. The figure for `COc1ccc(NC(=O)Nc2cccc3c2O[C@@H](CN(C)S(=O)(=O)c2cn(C)cn2)[C@H](C)CN([C@@H](C)CO)C3=O)cc1` is -11.4%. Regarding `CC(C)(C)c1ccc(S(=O)(=O)NCC(=O)Nc2ccc(F)cc2)cc1`, the inhibition is 1.01%.

In the case of `COc1ccc(S(=O)(=O)Nc2ccc3c(c2)CC(=O)N([C@@H](C)CO)C[C@@H](C)[C@@H](CN(C)C)O3)cc1`, the inhibition was -7.94%. The result for `CCCCn1c(O)c(C#N)c(C)cc1=O` reads -16.6%; that for `O=C(CN1CCOCC1)Nc1sc2c(c1C(=O)Nc1ccc(Br)cc1)CCC2`, 53%.

Turning to `COc1ccccc1NC(=O)CN(c1ccc(Br)c(C)c1)S(C)(=O)=O`, the inhibition is -1.36%. The figure for `C[C@H]1CN([C@@H](C)CO)C(=O)Cc2cc(NC(=O)Cc3ccccc3)ccc2O[C@@H]1CN(C)S(=O)(=O)c1ccc(Cl)cc1` is 12.5%; for `C[C@H](CO)N1C[C@H](C)[C@H](CN(C)CC2CCCCC2)Oc2ccc(NC(=O)C3CCCCC3)cc2C1=O` it is -9.78%. The figure for `C[C@@H]1CCCCO[C@H](CN(C)C(=O)NC2CCCCC2)[C@@H](C)CN([C@H](C)CO)C(=O)c2cc(NS(=O)(=O)c3ccc(F)cc3)ccc2O1` is 0.476%; for `O=C(CSc1nnc(-c2ccc(Br)cc2)o1)Nc1ccc2ccccc2c1` it is -4.41%. The result for `Cc1cc(C(=O)Nc2cccc3c2O[C@@H](CN(C)C(=O)Nc2ccc(F)cc2)[C@H](C)CN([C@@H](C)CO)C3=O)n(C)n1` reads -3.61%; that for `C[C@H](CO)N1C[C@H](C)[C@@H](CN(C)Cc2ccc(C(F)(F)F)cc2)Oc2c(NC(=O)NC3CCCCC3)cccc2C1=O`, 15.8%; that for `Cc1ccc(C)c(NC(=O)CSc2nc(C)nc3sc(C)c(C)c23)c1`, 3.61%.

Take `C=C1C[C@@]23CC[C@@H]4[C@](C)(CO)CCC[C@@]4(C)[C@@H]2CC[C@@H]1C3`: the inhibition is -32.7%. The figure for `O=S(=O)(NCCc1ccccc1)c1ccccc1` is -1.44%. The result for `CC1(C)Cc2c(sc3ncn4nc(COc5ccc(Cl)cc5)nc4c23)C(C)(C)N1` reads 6.06%. The result for `C[C@@H]1CCCCO[C@H](CN(C)Cc2ccc(Cl)c(Cl)c2)[C@@H](C)CN([C@H](C)CO)C(=O)c2cc(NS(=O)(=O)c3cn(C)cn3)ccc2O1` reads -5.53%; that for `C=C1C(=O)O[C@H]2C3=C(C)C[C@H](OC(C)=O)C[C@]3(C)CC[C@@H]12`, 8.27%. In the case of `Cc1ccc(NC(=O)c2cccc(N(C)C)c2)cc1NC(=O)c1ccc(O)cc1`, the inhibition was -40.4%. With `COc1ccc(NC(=O)Nc2ccc3c(c2)CC(=O)N([C@@H](C)CO)C[C@H](C)[C@@H](CN(C)CC2CCCCC2)O3)cc1`, the inhibition was -0.386%. The figure for `C[C@@H]1CN([C@H](C)CO)C(=O)c2cc(NC(=O)Nc3ccccc3)ccc2O[C@@H]1CN(C)Cc1ccc(Cl)c(Cl)c1` is 34.3%; for `C[C@H](CO)N1C[C@H](C)[C@H](CN(C)CC2CC2)Oc2ccc(NC(=O)c3ccncc3)cc2C1=O` it is -11.7%; for `COc1ccc(S(=O)(=O)Nc2cccc3c2O[C@H](CN(C)C(=O)Nc2cccc4ccccc24)[C@H](C)CN([C@@H](C)CO)C3=O)cc1` it is 4.99%. The figure for `O=C(c1ccc(NCc2cccnc2)c([N+](=O)[O-])c1)N1CCCCC1` is 6.72%; for `C[C@H]1CN([C@@H](C)CO)C(=O)c2cc(N(C)C)ccc2O[C@@H]1CN(C)Cc1ccccc1` it is -14.1%; for `O=C(CSc1nnc(-c2ccccc2)n1-c1ccccc1)c1cccc([N+](=O)[O-])c1` it is 5.69%. The result for `O=C(NCCN1CCCCC1)Nc1cccc2ccccc12` reads 5.31%; that for `Cc1scc(C(=O)NCCc2ccc(S(N)(=O)=O)cc2)c1-c1ccccc1`, 5.94%.

`CCOC(=O)Cc1csc(NC(=O)c2sc3cccc(F)c3c2Cl)n1`: the inhibition is 57.6%.

As for `Oc1c(Cl)cc(Cl)c(Cl)c1Cc1c(O)c(Cl)cc(Cl)c1Cl`, the inhibition was 93.7% (active).

As for `C[C@@H]1CN([C@H](C)CO)C(=O)c2cc(NS(=O)(=O)c3cn(C)cn3)ccc2O[C@H]1CN(C)S(=O)(=O)c1ccc(Cl)cc1`, the inhibition is -0.174%. Regarding `O=C(NCCCn1ccnc1)c1cc2c(s1)CCCC2`, the inhibition is 1.51%. With `C[C@H]1CN([C@@H](C)CO)C(=O)c2cc(NS(C)(=O)=O)ccc2O[C@@H]1CN(C)S(=O)(=O)c1ccc(Cl)cc1`, the inhibition is -7.11%. The result for `CCSC1=C(C#N)C(=O)NCS1` reads -7.65%; that for `COc1cc(NC(=S)NCCN2CCOCC2)c(OC)cc1Cl`, 17.1%. The figure for `O=C(CSc1nccc(=O)[nH]1)Nc1cccc(Br)c1` is -6.51%. The figure for `Nc1cc(N)nc(SCC(=O)c2ccc(Br)cc2)n1` is -22.1%. Consider `Cc1nn(-c2ccccc2)c(CC(C)(C)C(=O)O)c1C(=O)O`, for which the inhibition was -5.62%.

`C[C@@H]1CN([C@H](C)CO)C(=O)c2cc(NC(=O)CCCCCC(=O)Nc3ccccc3N)ccc2O[C@H]1CN(C)C(=O)Nc1ccc(C(F)(F)F)cc1`: the inhibition was 1.03%. For the molecule `Cc1ccc(-n2c(SCC(=O)Nc3ccccc3F)nnc2-c2ccccc2)cc1C`, the inhibition was 10.1%.

Consider `Cc1ccc(S(=O)(=O)N(C)C[C@@H]2Oc3ccc(NC(=O)Nc4ccc(F)cc4)cc3C(=O)N([C@H](C)CO)C[C@@H]2C)cc1`, for which the inhibition is -19.7%. The result for `Cc1nc(SCC(=O)O)[nH]c(=O)c1Oc1ccccc1` reads -13.2%. The figure for `Cc1ccc(N(CC(=O)Nc2ccccc2Sc2ccccc2)S(C)(=O)=O)c(C)c1` is -5.49%. The figure for `C[C@H]1CN([C@@H](C)CO)C(=O)Cc2cc(NC(=O)Nc3ccc(F)cc3)ccc2O[C@H]1CN(C)C(=O)Nc1ccc(C(F)(F)F)cc1` is -15.8%; for `C[C@H](CO)N1C[C@H](C)[C@H](CN(C)Cc2ccncc2)Oc2ccc(NS(=O)(=O)c3ccc(F)cc3)cc2CC1=O` it is -14.1%.

In the case of `O=C(Nn1cnc2ccccc2c1=O)c1ccccc1`, the inhibition is -19.3%. The result for `COC(=O)c1c(C)c(=O)[nH]c2ccccc12` reads 11.2%; that for `C[C@@H]1CCCCO[C@H](CN(C)C(=O)C2CCCCC2)[C@@H](C)CN([C@H](C)CO)C(=O)c2cc(NC(=O)C3CCCCC3)ccc2O1`, -0.585%; that for `O=C(CCn1nc(-c2ccc(Cl)cc2)c2ccccc2c1=O)Nc1ccc(Br)cc1`, -0.695%.

Consider `Cc1cc(C)c2c(c1)CC(C)(C)c1[nH]c(-c3ccccc3)nc1-2`, for which the inhibition was 12.3%. The result for `C[C@@H]1CN([C@@H](C)CO)C(=O)c2cc(NS(=O)(=O)c3ccc(F)cc3)ccc2O[C@@H]1CN(C)C(=O)NC1CCCCC1` reads 1.15%; that for `O=S(=O)(c1ccccc1)c1nc(-c2ccccc2F)oc1NCc1cccnc1`, -15.8%. The figure for `C[C@@H]1CN([C@@H](C)CO)C(=O)c2cc(NC(=O)CCCN(C)C)ccc2O[C@@H]1CN(C)Cc1ccncc1` is 4.25%; for `CC(C)(O)C(O)COc1c2occc2cc2ccc(=O)oc12` (stereo unspecified) it is -25%. Consider `COc1ccc(NC(=O)Nc2ccc3c(c2)CC(=O)N([C@@H](C)CO)C[C@H](C)[C@@H](CN(C)Cc2ccc4c(c2)OCO4)O3)cc1`, for which the inhibition was -13.4%.

On to `C[C@@H]1CN([C@@H](C)CO)C(=O)c2cc(NC(=O)CCN3CCOCC3)ccc2O[C@@H]1CN(C)S(=O)(=O)c1ccccc1`, for which the inhibition is -5.16%.
